Test: small-molecule binders of probe aInhba, primary screen, biochemical, small-molecule microarray, 635/667 nm fluorescence (AID 1148);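 further: score merges 667nm spot fluorescence with signal-to-noise for antibody binding to printed compounds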
Conditions: higher = more signal

Structure (SMILES)	composite z-score
COCCOC(=O)N1C(=O)[C@@]2(c3cc(C#Cc4ccc(OC)cc4)ccc31)[C@H](c1ccc(OCCO)cc1)N1[C@H](c3ccccc3)[C@H](c3ccccc3)OC(=O)[C@H]1[C@@H]2C(=O)N1CCN(c2ncccn2)CC1	0.0464
C[N+](C)(C)CCCCCCNC(=O)[C@@H]1C[C@@H]2C(=O)N[C@@H](Cc3ccccc3)C(=O)N2[C@@H]1c1cccc(OCCO)c1	-0.0918
CCOC(=O)C1=C[C@@H](C(C)(C)C)N(S(=O)(=O)c2ccc(C)cc2)[C@H]1c1ccc(F)cc1	0.255
COC(=O)c1c(CC[C@@H](CO)NC(=O)NCCn2cc(C3(O)CCCC3)nn2)oc(C(C)=O)c1C(=O)OC	-0.203
NC(=O)N1C(=O)C2C(C1=O)C1C=C(c3ccc(CO)cc3)C2C(c2cccs2)N1Cc1cccc(OC(F)(F)F)c1 (stereo not given)	0.29
NC(=O)[C@@H]1[C@H]2C(=O)O[C@H](c3ccccc3)[C@H](c3ccccc3)N2[C@H](c2ccc(O)cc2)[C@@]12C(=O)Nc1ccccc12	-0.152
CC(C)N1C(=O)C[C@@](C(=O)NCC(F)(F)F)(c2ccc([N+](=O)[O-])cc2)[C@H]1c1ccc(CO)cc1	-0.128
COCCCNC(=O)[C@@]1(C)c2ccccc2C(=O)N(C(C)C)[C@H]1c1ccc(CO)cc1	0.143
C=C(/C(=C/C[C@H](OC(C)=O)c1ccccc1OCCO)c1cnc2ccccc2c1)C(C)C	0.0543
C=CCNC(=O)[C@@H]1[C@H]2C(=O)O[C@H](c3ccccc3)[C@H](c3ccccc3)N2[C@H](c2ccc(O)cc2)[C@@]12C(=O)N(C(=O)OCCOC)c1ccc(C#CCNC(N)=O)cc12	-0.131

Source: PubChem BioAssay
